Assay results from the supplement of paper PMC9023506.
Structures can show the parent of a compound that is named as a salt.

Each compound was assayed on Danio rerio larvae (5 dpf) (assay: activity during period 15 (no stimuli), difference vs DMSO (percentage points (treated minus DMSO)); higher = more of the behaviour than the DMSO vehicle control). Settings: 10 µM; exposure time: 3 h pre-incubation + 3 h imaging.
Experimental: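 5-dpf wild-type zebrafish larvae were imaged in 96-well plates. They were treated with 190 Tocris FDA-approved drugs at 10 µM (1 µl/ml DMSO) for 3 h before and 3 h during imaging at 28.5 °C, 48 larvae per drug. Automated image analysis gave % time moving and optomotor responses. Values are drug group mean minus DMSO vehicle mean (n=844), in percentage points, for 10 behaviours.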
In the case of `CCc1nc(N)nc(N)c1-c1ccc(Cl)cc1` [Pyrimethamine], the “activity during period 15” value is reported as -4.35.
For `CN1CCN(CCCN2c3ccccc3Sc3ccc(Cl)cc32)CC1` [Prochlorperazine dimaleate], the “activity during period 15” value was 16.6.
With `COc1ccc(C[C@@H](C)NC[C@H](O)c2ccc(O)c(NC=O)c2)cc1` [Arformoterol tartrate] the “activity during period 15” value was 46.5.
In the case of `CC(C)Nc1cccnc1N1CCN(C(=O)c2cc3cc(NS(C)(=O)=O)ccc3[nH]2)CC1` [Delavirdine mesylate], the “activity during period 15” value is reported as -4.9.
With `CC(C)[C@H]1CC[C@H](C(=O)N[C@H](Cc2ccccc2)C(=O)O)CC1` [Nateglinide] the “activity during period 15” value was -0.384.
`CN1CC(=O)N2[C@H](c3ccc4c(c3)OCO4)c3[nH]c4ccccc4c3C[C@@H]2C1=O` [Tadalafil] was tested, and the “activity during period 15” value was -1.47.
`NS(=O)(=O)c1cc(C(=O)O)c(NCc2ccco2)cc1Cl` [Furosemide] was tested, and the “activity during period 15” value was 9.33.
For `Nc1cc(N2CCCCC2)nc(N)[n+]1[O-]` [Minoxidil], the “activity during period 15” value was 6.89.
For `O=C(O)c1cc(/N=N/c2ccc(S(=O)(=O)Nc3ccccn3)cc2)ccc1O` [Sulfasalazine], the “activity during period 15” value was 15.3.
For `CNC(=O)c1ccccc1Sc1ccc2c(/C=C/c3ccccn3)n[nH]c2c1` [Axitinib], the “activity during period 15” value was 3.22.
In the case of `CC(C)c1nc(CN(C)C(=O)N[C@H](C(=O)N[C@@H](Cc2ccccc2)C[C@H](O)[C@H](Cc2ccccc2)NC(=O)OCc2cncs2)C(C)C)cs1` [Ritonavir], the “activity during period 15” value is reported as -8.67.
`CC1=Nc2ccc(Cl)cc2S(=O)(=O)N1` [Diazoxide] was tested, and the “activity during period 15” value was 2.35.
`Clc1ccccc1C(c1ccccc1)(c1ccccc1)n1ccnc1` [Clotrimazole] was tested, and the “activity during period 15” value was -30.5.
`Cc1nnc(C(C)C)n1C1C[C@H]2CC[C@@H](C1)N2CC[C@H](NC(=O)C1CCC(F)(F)CC1)c1ccccc1` (stereo in doubt) [Maraviroc] was tested, and the “activity during period 15” value was -3.11.
`CCC(C)(C)C(=O)O[C@H]1C[C@@H](C)C=C2C=C[C@H](C)[C@H](CC[C@@H]3C[C@@H](O)CC(=O)O3)[C@H]21` [Simvastatin] was tested, and the “activity during period 15” value was -3.71.
For `COc1ccc(Cl)cc1C(=O)NCCc1ccc(S(=O)(=O)NC(=O)NC2CCCCC2)cc1` [Glibenclamide], the “activity during period 15” value was -4.16.
For `CC(c1cc2ccccc2s1)N(O)C(N)=O` (stereo not given) [Zileuton], the “activity during period 15” value was 3.35.
In the case of `Cn1nnc2c(C(N)=O)ncn2c1=O` [Temozolomide], the “activity during period 15” value is reported as 2.03.
In the case of `COc1ccc(-c2ccc3cc(C(=O)O)ccc3c2)cc1C12CC3CC(CC(C3)C1)C2` [Adapalene], the “activity during period 15” value is reported as -3.39.
`C[C@]12CCC(=O)C=C1CC[C@@H]1[C@@H]2[C@@H](O)C[C@@]2(C)[C@H]1CC[C@]2(O)C(=O)CO` [Hydrocortisone] was tested, and the “activity during period 15” value was -3.01.
With `COc1c(C)c2c(c(O)c1C/C=C(\C)CCC(=O)O)C(=O)OC2` [Mycophenolic acid] the “activity during period 15” value was 9.46.
For `CC(=O)Oc1ccccc1C(=O)O` [Aspirin], the “activity during period 15” value was -1.19.
With `CN1CCN2c3ncccc3Cc3ccccc3C2C1` (stereo not given) [Mirtazapine] the “activity during period 15” value was 4.7.
`Cc1nc(-c2ccc(OCC(C)C)c(C#N)c2)sc1C(=O)O` [Febuxostat] was tested, and the “activity during period 15” value was 10.
For `C[C@@H](O[C@H]1OCCN(Cc2n[nH]c(=O)[nH]2)[C@H]1c1ccc(F)cc1)c1cc(C(F)(F)F)cc(C(F)(F)F)c1` [Aprepitant], the “activity during period 15” value was -7.86.
`CCCCC1=NC2(CCCC2)C(=O)N1Cc1ccc(-c2ccccc2-c2nnn[nH]2)cc1` [Irbesartan] was tested, and the “activity during period 15” value was 5.68.
In the case of `CCCN(CCC)S(=O)(=O)c1ccc(C(=O)O)cc1` [Probenecid], the “activity during period 15” value is reported as -4.09.
`CN[C@H]1CC[C@@H](c2ccc(Cl)c(Cl)c2)c2ccccc21` [Sertraline hydrochloride] was tested, and the “activity during period 15” value was -26.
With `CCOC(=O)[C@H](CCc1ccccc1)N[C@@H](C)C(=O)N1[C@H](C(=O)O)C[C@@H]2CCC[C@@H]21` [Ramipril] the “activity during period 15” value was -2.34.
With `CC(C)N(CCCCOCC(=O)NS(C)(=O)=O)c1cnc(-c2ccccc2)c(-c2ccccc2)n1` [Selexipag] the “activity during period 15” value was 6.35.
`O=C1CCc2cc(OCCCCc3nnnn3C3CCCCC3)ccc2N1` [Cilostazol] was tested, and the “activity during period 15” value was 3.03.
For `O=C(c1ccc(OCCN2CCCCC2)cc1)c1c(-c2ccc(O)cc2)sc2cc(O)ccc12` [Raloxifene hydrochloride], the “activity during period 15” value was -8.58.
In the case of `O=C(O)CCCc1ccccc1` [Sodium 4-Phenylbutyrate], the “activity during period 15” value is reported as 0.951.
In the case of `CN(C)C(=N)NC(=N)N` [Metformin hydrochloride], the “activity during period 15” value is reported as -4.35.
With `COc1ccccc1Oc1c(NS(=O)(=O)c2ccc(C(C)(C)C)cc2)nc(-c2ncccn2)nc1OCCO` [Bosentan] the “activity during period 15” value was -4.44.
For `Cc1cc(C2CCCCC2)n(O)c(=O)c1` [Ciclopirox], the “activity during period 15” value was 10.7.
For `CC/C(=C(\c1ccccc1)c1ccc(OCCN(C)C)cc1)c1ccccc1` [Tamoxifen citrate], the “activity during period 15” value was 20.1.
In the case of `C[C@H]1C[C@@H]2[C@H]([C@@H](O)C[C@@]3(C)[C@H]2CC[C@]3(O)C(=O)CO)[C@@]2(C)C=CC(=O)C=C12` [Methylprednisolone], the “activity during period 15” value is reported as -4.72.
`COc1cccc2c1C(=O)c1c(O)c3c(c(O)c1C2=O)C[C@@](O)(C(=O)CO)C[C@@H]3O[C@H]1C[C@H](N)[C@H](O)[C@H](C)O1` [Doxorubicin hydrochloride] was tested, and the “activity during period 15” value was -10.6.
`CCCc1nc2c(C)cc(-c3nc4ccccc4n3C)cc2n1Cc1ccc(-c2ccccc2C(=O)O)cc1` [Telmisartan] was tested, and the “activity during period 15” value was -7.63.
